Compounds with a hit are over-represented: about 2.3% of the library has one in this group of screens.
TGFb inhibitor: inhibitors of TGF-b signaling. AID 588855. Potency, µM (titrated, usually from 46.1 µM), for the others: top-dose activity, negative = inhibition, usual class: inhibitors. HepG2 CAGA-GFP TGF-b/SMAD3 reporter, GFP fluorescence, 18 h; TGF-beta stimulated, 500 pg/mL final. 410,000 tested, 1.2% active; also: % is scaled to controls: 0 for no effect and ±100 for the full control effect; nearly all actives have a fitted effect of over 65% in size
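Cell-based qHTS in HEPG2 carrying a CAGA-GFP Smad reporter; compounds added before 500 pg/mL final TGF-beta, 18 h incubation at 37 degrees C, GFP fluorescence quantified per cell by imaging cytometry.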
HepG2 viability: HepG2 cytotoxicity, counter-screen for TGF-b inhibitors; HepG2 CAGA-GFP viability, ATP luminescence, 18 h; Potency, µM (doses to about 46.1 µM), for the others: at the highest dose activity change, negative = cytotoxicity, usual class: cytotoxic; 410,000 tested, 0.76% active; AID 588856
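CellTiter-Glo luminescence gave cytotoxicity after 18 hours at 37 degrees C. The cells were HepG2 CAGA-GFP in 1% FBS DMEM, stimulated with 500 pg/mL TGF-beta after compound addition. %Activity was normalised to no-cell wells (complete cell-killing) and DMSO (no toxicity), and curves were fitted and classified.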
S2 tox: viability counter-screen for ATXN expression inhibitors; S2 cells (HEK-293 line with an ATXN2-luciferase reporter) viability, CellTiter-Fluor protease fluorescence, 24 h; Potency, µM (titrated, usually from 56.7 µM), actives largely listed as cytotoxic; 400,000 tested, 0.49% active; AID 651635; also: nearly all actives have a fitted effect of over 40% in size
ATXN2 expr inh: reduces ATXN2 reporter expression in HEK-293 cells | AID 1745845 | 360,000 tested, 0.72% active | HEK-293 ATXN2-luciferase reporter, luminescence, 24 h | Potency, µM (highest dose often 57 µM), inactives show at the highest dose activity change, negative = inhibition, hits mostly inhibitors; also: % is scaled to controls: 0 for no effect and ±100 for the full control effect; nearly all actives have a fitted effect of over 55% in size
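qHTS (up to 57 uM final) was run with 24 h compound exposure of reporter cells at 37 °C. Each well was multiplexed: SteadyGlo luminescence measured ATXN2-luciferase expression after a fluorogenic Gly-Phe-AFC viability readout (25 uM final).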
Numbers without * were called inactive; ! = not confirmed by another sample. Calls follow the shape of the dose curve; as a rule, active = well fitted curve in the direction sought with a large enough effect; inconclusive = small, poorly fitted or top-dose-only effect, or another doubt; inactive = no such curve, though single readings can be large; an effect the other way counts as inactive or inconclusive. Potency is read from the fitted curve at half-maximal effect.

What do the screens show for `COc1ccccc1C1NC(c2ccc3c(c2)OCO3)=CC(c2ccccc2O)N1` (centres undefined)?
TGFb inhibitor: inconclusive; HepG2 viability: -29%

Results for COc1ccccc1-n1c(=O)c(C#N)c(-c2ccc([N+](=O)[O-])cc2)c2cc(C(=O)c3cc(F)ccc3O)cnc21 ?
TGFb inhibitor: 5%; HepG2 viability: 2%; S2 tox: inactive; ATXN2 expr inh: -6%

What do the screens show for `CCc1ccc(S(=O)(=O)Nc2ccc(O)c3c(=O)cc(-c4ccccc4Cl)oc23)cc1`?
TGFb inhibitor: inconclusive; HepG2 viability: 2%; S2 tox: inactive; ATXN2 expr inh: -15%

What do the screens show for `CCS(=O)(=O)c1ccc(OC)c(C(=O)OC)c1`?
S2 tox: inactive; ATXN2 expr inh: 12%

Results for O=S(=O)(c1cc(F)ccc1F)N1CCN(c2ccccn2)CC1 ?
TGFb inhibitor: -14%; HepG2 viability: 2%; S2 tox: inactive; ATXN2 expr inh: 3%

What do the screens show for `O=C(CSc1n[nH]c(-c2ccccn2)n1)Nc1ccc(Cl)cc1`?
TGFb inhibitor: -21%; HepG2 viability: -1%; S2 tox: inactive; ATXN2 expr inh: 20µM*

Results for Cc1cc(O)cc(O)c1C=NCc1ccco1 ?
TGFb inhibitor: 20µM*; HepG2 viability: -69%; S2 tox: 18µM*; ATXN2 expr inh: inconclusive

Results for Oc1ccc(-c2nnc(SCC3CCCCC3)o2)cc1 ?
TGFb inhibitor: -29%; HepG2 viability: 11µM*; S2 tox: inconclusive; ATXN2 expr inh: 43%

How did Cc1nc2c(-c3ccccc3)c(C)[nH]n2c(=O)c1Cc1ccccc1 do in these assays?
TGFb inhibitor: inconclusive; HepG2 viability: -36%; S2 tox: inactive; ATXN2 expr inh: -17%

What do the screens show for `C[C@@H]1CN([C@@H](C)CO)C(=O)c2cc(C#CC3CCCCC3)cnc2O[C@@H]1CN(C)S(=O)(=O)c1ccc(F)cc1`?
TGFb inhibitor: inconclusive; HepG2 viability: -21%; S2 tox: 20µM*; ATXN2 expr inh: inconclusive

What do the screens show for `CN(C)c1nc(-c2ccccn2)nnc1-c1ccccc1`?
TGFb inhibitor: 2%; HepG2 viability: -4%; S2 tox: inactive; ATXN2 expr inh: 8.9µM*

Results for C(=C\c1ccnc2ccccc12)/c1cccnc1 ?
TGFb inhibitor: 3%; HepG2 viability: -36%

How did O=C(Nc1ccncc1)C1C(=O)c2ccccc2N(Cc2ccccc2)C1=O (centres undefined) do in these assays?
TGFb inhibitor: -16%; HepG2 viability: -39%

How did O=S(=O)(NCc1ccccc1Cl)c1ccc(-c2cnc(C3CC3)o2)cc1 do in these assays?
TGFb inhibitor: inconclusive; HepG2 viability: -36%; S2 tox: inconclusive; ATXN2 expr inh: inconclusive

Results for CC1CCCC(NC(=O)CSc2ccc(F)cc2)C1C (centres undefined) ?
TGFb inhibitor: 0%; HepG2 viability: -2%; S2 tox: inconclusive

How did O=c1c2cc(NC(=S)NCCN3CCCCCC3)ccc2nc2n1CCCCC2 do in these assays?
TGFb inhibitor: -1%; HepG2 viability: -1%; S2 tox: inactive; ATXN2 expr inh: -16%

How did CCCCCCCCCCCCCCCC[n+]1ccc(C)cc1 do in these assays?
TGFb inhibitor: inconclusive; HepG2 viability: -89%

Results for C=CCn1c(CSc2ccccc2[N+](=O)[O-])n[nH]c1=S ?
TGFb inhibitor: -11%; HepG2 viability: -6%; S2 tox: inactive; ATXN2 expr inh: 11%

Results for O=C(NCc1ccccn1)c1cnn(-c2nccc(-c3cccs3)n2)c1C1CC1 ?
S2 tox: inactive

Results for Nc1cc(=O)[nH]c2c1CCC2 ?
TGFb inhibitor: -1%; HepG2 viability: -21%

What do the screens show for `CN(C)/[N+]([O-])=N/Oc1ccc([N+](=O)[O-])cn1`?
TGFb inhibitor: 0%; HepG2 viability: -7%

How did CC1=C(C(=O)Nc2cc3cn[nH]c3cc2F)C(c2ccc(Cl)cc2F)N=C(c2ccnc(Cl)c2)N1 (centres undefined) do in these assays?
ATXN2 expr inh: -1%

What do the screens show for `COc1ccc(Nc2ncnc3scc(-c4ccc(OC)cc4)c23)cc1`?
TGFb inhibitor: inconclusive; HepG2 viability: -27%; S2 tox: inactive; ATXN2 expr inh: -27%

How did COc1ccc(CNCC(O)COc2ccc3[nH]c(=O)ccc3c2)cc1OC (centres undefined) do in these assays?
S2 tox: inactive

Results for Cc1cccc(-n2nc([N+](=O)[O-])c(=NC3CCN(Cc4ccccc4)CC3)n2O)c1 ?
TGFb inhibitor: inconclusive; HepG2 viability: 16µM*; S2 tox: inactive

How did Cc1ccc(CNC(=O)CN(c2ccc(C(C)C)cc2)S(=O)(=O)c2c(C)n[nH]c2C)cc1 do in these assays?
TGFb inhibitor: 11µM*; HepG2 viability: -46%; ATXN2 expr inh: inconclusive

How did O=C(Nc1ccc2c(c1)CCCN2C(=O)c1cccs1)c1cccc(F)c1 do in these assays?
TGFb inhibitor: -16%; HepG2 viability: -33%; S2 tox: inconclusive; ATXN2 expr inh: inconclusive

How did CCCC(c1c(C)n(C)n(-c2ccccc2)c1=O)c1c(C)n(C)n(-c2ccccc2)c1=O do in these assays?
TGFb inhibitor: -6%; HepG2 viability: 11µM*; S2 tox: inactive; ATXN2 expr inh: -1%

How did O=C(/C(=C/c1ccc(Cl)cc1)c1nc2ccccc2[nH]1)c1ccccc1 do in these assays?
TGFb inhibitor: 5µM*; HepG2 viability: 2.5µM*; ATXN2 expr inh: inconclusive

How did CCC1OC(=O)C[C@@H](O)[C@H](C)[C@@H](O[C@@H]2O[C@H](C)C[C@H](N(C)C)[C@H]2O)[C@@H](CC=O)C[C@@H](C)C(=O)/C=C/[C@]2(C)OC2C1C (some centres undefined) do in these assays?
S2 tox: 16µM*

How did CCCOCc1cc(CN2CCN(c3ccccc3OC)CC2)c(O)c2ncccc12 do in these assays?
TGFb inhibitor: 2µM*; HepG2 viability: 11µM*

What do the screens show for `Cc1[nH]c(=O)c(C(=O)/C=C/c2ccccc2F)c2c1CCCC2`?
TGFb inhibitor: inconclusive; HepG2 viability: -85%; S2 tox: 28µM*; ATXN2 expr inh: 8.9µM*

Results for COc1ccc(CCNC(=O)CSc2nc3scc(-c4ccccc4)c3c(=O)[nH]2)cc1 ?
TGFb inhibitor: 13µM*; HepG2 viability: -34%; S2 tox: inactive; ATXN2 expr inh: -16%

Results for O=C(Nc1cnn(Cc2ccc(Cl)cc2Cl)c1)c1cc(-c2cccs2)on1 ?
TGFb inhibitor: inconclusive; HepG2 viability: -32%; S2 tox: inconclusive; ATXN2 expr inh: inconclusive

How did CN1CCc2c(sc3c2C(=O)NC(c2cn(Cc4ccccc4)c4ccccc24)N3)C1 (centres undefined) do in these assays?
TGFb inhibitor: 1.3µM*; HepG2 viability: -54%; S2 tox: inactive; ATXN2 expr inh: inconclusive

How did COc1ccc(C[C@H]2CN3C(=NC[C@H]3Cc3ccccc3)N2CCNC(=O)CCC2CCCCC2)cc1 do in these assays?
TGFb inhibitor: inconclusive; HepG2 viability: -103%; S2 tox: 35µM*; ATXN2 expr inh: 35µM*

Results for COc1cc(-c2nc(C)cnc2C)cc2c1OCCN(C(=O)Cn1nc(-c3ccccc3)c3ccccc3c1=O)C2 ?
S2 tox: inactive

What do the screens show for `O=C1NC[C@H](Cc2ccccc2)N(C[C@H]2CCCN2C[C@H](Cc2ccccc2)N2C[C@H](Cc3ccccc3)N(CCc3ccccc3)C(=O)C2=O)C1=O`?
TGFb inhibitor: inconclusive; HepG2 viability: -34%; S2 tox: 18µM*; ATXN2 expr inh: inconclusive

What do the screens show for `COCC(C)n1c(-c2ccc3c(c2)NC(=O)CO3)csc1=Nc1ccc(OC(F)F)cc1` (centres undefined)?
TGFb inhibitor: inconclusive; HepG2 viability: 13µM*!; S2 tox: inactive; ATXN2 expr inh: -39%

What do the screens show for `Clc1ccccc1N1CCN(Cc2c[nH]c3ccccc23)CC1`?
TGFb inhibitor: 16µM*; HepG2 viability: -49%; S2 tox: inactive; ATXN2 expr inh: -23%

Compound activity from PubChem.
